The results in this text go back to the supplement of paper PMC4237247.

In the assay the test system is HeLa. As to the kind of experiment: percent cells in S phase; higher = more S arrest. Conditions: 10 µM; 20 h; hit class: G1-phase inhibitor. On the procedure:
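HTS of 79,827 drug-like compounds at 10 uM. HeLa cells in 384-well plates were treated for 20 h, fixed, stained with Vybrant DyeCycle Green and scanned on an Acumen eX3 cytometer to give per-well cell cycle profiles (% cells in each phase). The plate Z' was 0.51. Only hits are listed: G1 hits >4 SD and S hits >5 SD from the mean.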
Regarding `C[C@@H]1C[C@@H]([C@H](O)CC2CC(=O)NC(=O)C2)C(=O)[C@@H](C)C1` [Cycloheximide], the “percent cells in S phase” value stood at 6.83%. For the compound `O=[N+]([O-])c1ccc(NCCO)c2ncccc12`, the “percent cells in S phase” value was found to be 4.86%. In the case of `C/C=C(/C)C(=O)O[C@H]1C(C)=C2[C@H]([C@@H]1OC(=O)CCCCCCC)[C@@](C)(OC(C)=O)C[C@H](OC(=O)CCC)[C@@]1(O)[C@H]2OC(=O)[C@@]1(C)O` it was 7.22%. For the compound `CNc1ccc2oc(C[C@H]3O[C@@]4(CC[C@H]3C)O[C@H]([C@H](C)C(=O)c3ccc[nH]3)[C@H](C)C[C@H]4C)nc2c1C(=O)O`, the “percent cells in S phase” value is 6.33%. The same measure for `CNC1CC2OC(C)(C1OC)n1c3ccccc3c3c4c(c5c6ccccc6n2c5c31)C(=O)NC4` (centres undefined): 5.4%; for `C[C@@H]1O[C@@H](O[C@H]2C[C@@H](O)[C@]3(CO)[C@H]4[C@H](O)C[C@]5(C)[C@@H](C6=CC(=O)OC6)CC[C@]5(O)[C@@H]4CC[C@]3(O)C2)[C@H](O)[C@H](O)[C@H]1O`: 15%. In the case of `CC(C)(C)c1cc(C=C(C#N)C#N)cc(C(C)(C)C)c1O` it was 8.81%. Consider `C[C@@]12C(=O)OC(=O)[C@]1(C)[C@H]1CC[C@@H]2O1`, for which the “percent cells in S phase” value came out at 8.95%. Consider `C/C(=C\c1ccc(Cl)cc1)[N+](=O)[O-]`, for which the “percent cells in S phase” value came out at 4.01%.
